Hits are enriched below; roughly 2.4% of the tested compounds scored in any of these assays.
LT uptake inh = inhibitors of anthrax lethal toxin internalization; Potency, µM (highest dose often 40 µM), without a hit: top-dose activity change, negative = inhibition, most hits filed as inhibitors; Cells, anthrax lethal toxin internalization, FRET ratio (460/530); AID 912; 0.67% of 70,000 active; also: % is scaled to controls: 0 for no effect and ±100 for the full control effect; nearly all actives have a fitted effect of over 50% in size
AmpC nodet inh = inhibitors of E. coli AmpC beta-lactamase without detergent; Potency, µM (doses to about 28.7 µM), for the others: top-dose activity change, negative = inhibition; 1.8% of 71,000 active; AmpC nitrocefin hydrolysis, absorbance 480 nm, no detergent; AID 585; also: % of control where 0% means no effect
Target sequence (P00811 whole entry, looked up): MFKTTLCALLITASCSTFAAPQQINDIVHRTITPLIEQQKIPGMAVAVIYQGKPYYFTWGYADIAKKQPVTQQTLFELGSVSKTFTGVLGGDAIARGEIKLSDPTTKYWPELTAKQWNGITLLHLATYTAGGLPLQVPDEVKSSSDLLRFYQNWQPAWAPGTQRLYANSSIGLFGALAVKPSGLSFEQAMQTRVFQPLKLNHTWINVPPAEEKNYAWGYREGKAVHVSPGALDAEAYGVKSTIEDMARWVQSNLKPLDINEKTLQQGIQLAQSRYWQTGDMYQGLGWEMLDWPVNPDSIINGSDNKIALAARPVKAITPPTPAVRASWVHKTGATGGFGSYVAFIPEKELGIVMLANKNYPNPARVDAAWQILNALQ
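Enzyme, pH 7.0 phosphate. Compound titrations were pre-incubated with AmpC for 15 min at room temperature before nitrocefin (stock 800 uM) addition; product formation was recorded at 480 nm every 20 s for 4 min.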
SmPrx2 inh = Schistosoma mansoni Prx2 inhibition | S. mansoni Prx2 activity coupled to TGR/GSH (TGR is thioredoxin glutathione reductase), NADPH fluorescence loss, qHTS | Potency, µM | 0.07% of 65,000 active | AID 448
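Prx2 inhibition was measured as reduced NADPH consumption when electrons flowed from NADPH through TGR and glutathione to Prx2 and H2O2. Plates were read kinetically over 8 min; enzyme reagents were held at 4 deg C during dispensing.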
AmpC det inh = inhibitors of E. coli AmpC beta-lactamase with detergent | Potency, µM (series often up to 28.7 µM), for inactives: top-dose activity change, negative = inhibition | 0.09% of 71,000 active | P00811 | purified AmpC, nitrocefin hydrolysis with detergent; active = well fitted curve in the direction sought with a large enough effect; inconclusive = small, poorly fitted or top-dose-only effect; also: % is scaled to controls: 0 for no effect and ±100 for the full control effect
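E. coli AmpC (5.3 nM) in 20 mM phosphate pH 7.0 with 0.01% Triton X-100, preincubated 15 min RT with compound; nitrocefin (2 uL of 800 uM stock) hydrolysis followed by 480 nm absorbance every 20 s over 4 min.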
Active calls of the source: *; ? = inconclusive; / = not tested or not shown; [ ] = dose if it differs, or a comment. Unless noted, calls follow the shape of the full dose curve. Potency is read from the fitted curve at half-maximal effect.

SMILES | LT uptake inh | AmpC nodet inh | SmPrx2 inh | AmpC det inh
O=C(Nc1nc(-c2ccc(Cl)s2)cs1)c1cccs1 | ? | ? | >57 | 4.2%
CCCCNc1nc(C)nc2c1nc(-c1ccccc1)n2C1CCN(Cc2ccccc2)C1 (centres undefined) | 12.6µM* | 96.1% | / | 9.9%
Oc1ccc2c3c1O[C@@H]1c4[nH]c5c(c4C[C@@]4(O)[C@@H](C2)N(CC2CC2)CC[C@]314)C[C@]1(O)[C@@H]2Cc3ccc(O)c4c3[C@@]1(CCN2CC1CC1)[C@H]5O4 | -2.3% | 23.1% | >57 | -2.3%
CC(C)(N=NC(C)(C)C1=NCCN1)C1=NCCN1 | -1.2%[8 µM] | 0.8%[5.75 µM] | >57 | -5.1%[5.75 µM]
COc1ccccc1NC(=O)NCCCN1CCN(c2cccc(Cl)c2)CC1 | ? | 3.98µM*[single pt active] | >57 | 12.2%
Cc1ccc(-n2cnc3c(sc4nccc(N(C)C)c43)c2=O)cc1 | 6.31µM* | 40.5% | / | 11.8%
Cc1ccc(-c2nc(NC(=O)CSc3nnc(C)s3)ns2)cc1 | -12.4% | 3.98µM*[single pt active] | >57 | 10.9%
c1ccc(-c2cccc(N3CC4(CCNCC4)C3)c2)cc1 | -13.3% | 69.6% | >57 | -0.1%
O=C(CSc1nnnn1-c1ccccc1)Nc1nsc(-c2ccccc2)n1 | -23.5% | -15.1% | >57 | -1.8%
O=C(c1csnn1)N1CCC2(CC1)CN(c1ccccn1)C2 | 12.2% | 120.7% | >11.4 | 21.6%
Cc1cccc(C2CC(c3ccc(F)cc3)Nc3nc(N)nn32)c1 (centres undefined) | 7.8% | 3.98µM*[single pt active] | >57 | 10.5%
CC1CCCC(C)N1c1nnc(N)s1 (centres undefined) | -5.9% | 3.98µM*[single pt active] | >57 | 12.0%
NCCNS(=O)(=O)c1cccc2c(Cl)cccc12 | -22.0% | 18.7% | >25.6 | -4.8%
C=CC(C)(C)c1[nH]c2ccccc2c1C1=C(O)C(=O)C(c2c[nH]c3c(CC=C(C)C)cccc23)=C(O)C1=O | 25.1µM* | ? | >11.4 | ?
COc1cccc2c1C(=O)c1c(O)c3c(c(O)c1C2=O)C[C@@](O)(C(C)=O)C[C@@H]3O[C@H]1C[C@H](N)[C@H](O)[C@H](C)O1 | 15.8µM* | 144.3% | >57 | 8.6%
CCCCNC(=O)c1ccc(CS(=O)(=O)c2ccc(OC)cc2)o1 | -5.9% | 3.98µM*[single pt active] | >57 | 10.9%
CC1(C(=O)NC2CCCC2)CCC(=O)N1Cc1cccs1 (centres undefined) | 1.7% | -2.6% | >57 | -4.9%
COc1ccc(NC(=O)c2ccc(-c3ccc(-c4noc(C)n4)cc3C)cc2)cc1OCCN(C)C | 15.8µM* | 161.0% | >57 | -1.4%
CCCCCC[C@@H]([C@H](C)O)n1cnc2c(N)ncnc21 | -8.4% | 20.4% | >57 | -2.2%
COc1ccc(NC(=O)N2CC[C@@]3(CCCN(C(=O)c4ccco4)C3)C2)cc1 | ? | 9.2% | >57 | -2.2%
CCn1cc(C(=O)NCC2CCCO2)c(=O)c2cc(S(=O)(=O)N(C)C)ccc21 (centres undefined) | 3.6% | 3.98µM*[single pt active] | >57 | 12.8%
CC(C)CNc1oc(-c2ccc(F)cc2)nc1C#N | ? | 3.98µM*[single pt active] | >57 | 5.5%
N#Cc1cccc(NC(=O)N2CCCC3(CCN(C(=O)c4cccc(F)c4)CC3)C2)c1 | 1.8% | 49.9% | >57 | -1.2%
COc1ccc(COC(=O)N/N=C2/C[C@@H](O)[C@@H](O)[C@@H]3[C@@H]4C(=O)N(C(C)(C)C)C(=O)[C@H]4CC[C@H]23)cc1 | 4.1%[0.32 µM] | / | / | /
CCn1cc(C(=O)NCCCN2CC(C)CC(C)C2)c(=O)c2cc(S(=O)(=O)N(C)C)ccc21 (centres undefined) | -19.4% | 3.16µM*[single pt active] | >57 | 12.8%
SMILES | LT uptake inh | AmpC nodet inh | SmPrx2 inh | AmpC det inh
CN1CCCC[C@@H]1CCN1c2ccccc2Sc2ccc(S(C)=O)cc21 (some centres undefined) | -1.3%[8 µM] | -1.8%[5.75 µM] | >57 | -1.6%[5.75 µM]
O=C(CSc1nnc(-c2cc3ccccc3cc2O)n1Cc1ccco1)c1ccc(F)cc1 | ? | 10µM* | >57 | 22.0%
Cc1nc2cnc(N3CCNCC3)nc2n(-c2ccccc2)c1=O | -7.2% | 23.8% | >11.4 | -0.5%
N[C@H](Cc1ccc(N(CCCl)CCCl)cc1)C(=O)O | 2.7% | 23.7% | >57 | -1.2%
CCOc1ccc(C(=O)c2ccc(OCC)c(N)c2)cc1N | 10µM* | 11.2% | / | 5.0%
CN(C)c1ccc(C2(c3ccc(N(C)C)cc3)OC(=O)c3cc(N(C)C)ccc32)cc1 | ? | 0.7% | / | 10.9%
O=C1CC(c2ccc(S(=O)(=O)NCc3ccncc3)cc2)CN1 (centres undefined) | -2.9% | 3.98µM*[single pt active] | >57 | 14.2%
Fc1ccc(C(OCCN2CCN(CCCc3ccccc3)CC2)c2ccc(F)cc2)cc1 | ? | 12.7% | >57 | -6.1%
O=C(O)/C=C\C(=O)Nc1ccc2c(c1)C(=O)c1cc(F)ccc1-2 | -8.9%[8 µM] | -5.5%[5.75 µM] | >57 | -4.9%[5.75 µM]
CCOc1ccc(C2CC(c3cccc(C)c3)n3ncnc3N2)cc1 (centres undefined) | -13.4% | 83.4% | >57 | 13.3%
N[C@@H](CSC1c2ccccc2-c2ccccc21)C(=O)O | -2.4%[8 µM] | 1.9%[5.75 µM] | >57 | -7.2%[5.75 µM]
C=C[C@@](C)(O)CC[C@H]1[C@]2(C)CCCC(C)(C)[C@H]2CC[C@]1(C)O | ? | 125.8% | >57 | -2.9%
CC1CC(C)CN(S(=O)(=O)c2ccc(C(=O)Nc3nnc(-c4cccs4)o3)cc2)C1 (centres undefined) | 16.8% | -9.1% | >57 | 7.6%
Cc1ccc(/C(C#N)=C\c2cn(C)c3ccccc23)cc1 | 7.94µM* | -9.6% | >57 | -8.7%
Cn1c(Cn2c(=O)sc3ccccc32)nnc1SCC(=O)N1CCCC1 | 28.6% | 3.98µM*[single pt active] | >57 | 27.3%
O=C(c1ccc(Cl)cc1)c1ccccc1C(=O)N1CCOCC1 | -6.7% | 15.6% | >57 | 16.8%
CCOc1ccccc1NC1c2ccccc2C(=O)N1c1ccc(C)cn1 (centres undefined) | -26.1% | -3.1% | >57 | 12.7%
Oc1ccc2c3c1O[C@H]1c4[nH]c5ccccc5c4C[C@]4(O)[C@H](C2)N(CC2CC2)CC[C@@]314 | ? | 31.8% | >57 | -2.2%
COc1cccc(C2CC(c3ccccc3OC)n3ncnc3N2)c1 (centres undefined) | 11.8% | 3.98µM*[single pt active] | >57 | 16.0%
CCOC(=O)Cn1c(=O)oc2cc(S(=O)(=O)NCc3ccccn3)ccc21 | 9.1% | 16.6% | >57 | 11.9%
c1ccc(CCNc2ccc3nncn3n2)cc1 | -13.2% | 3.16µM*[single pt active] | >57 | 11.7%
COc1cc2c(cc1O)CCN[C@H]2C | ? | -4.0% | >57 | -0.2%
CCc1ccc(Cn2nnc(C(=O)Nc3cccc(C)c3)c2N)cc1 | -9.3% | 3.98µM*[single pt active] | >57 | 9.7%
COc1ccc(N2C(=O)CC(Sc3ncn[nH]3)C2=O)c(OC)c1 (centres undefined) | 12.6µM* | 78.6% | / | -1.5%
O=C(Nc1nc(-c2ccc(S(=O)(=O)N3CCCC3)cc2)cs1)c1ccco1 | / | -8.0% | >57 | -1.8%
CCCCCS(=O)(=O)CCCCCCCCCCn1c(-c2ccc(O)cc2)c(C)c2cc(O)ccc21 | 5.01µM* | / | / | /
Cn1c(Cn2c(=O)sc3ccccc32)nnc1SCC(=O)N1CCCc2ccccc21 | -8.7% | 3.98µM*[single pt active] | >57 | 12.7%
O=C(NCc1ccco1)c1ccc(CS(=O)(=O)c2cccc(C(F)(F)F)c2)o1 | 11.2% | 26.0% | >57 | -0.7%
